In PubChem BioAssay AID1159580 (chemical genetic matrix, 2015):
“And” between values parts separate entries of the source, which are not always exact repeats. Equal values may be shown once. In all, about 5,500 compounds went through this assay and about 2,000 (36%) were called active. About 18% were inconclusive and are not listed. Rule as the data show it: active = normalized growth mostly below about 0.91 (no sharp cut-off); inconclusive = no clear call, values can overlap the other calls; inactive = mostly above about 0.92. This is one part of the list.

Assay: chemical genetic growth profiling, strain panel (AID 1159580);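 also: tested at 20 µM; growth read once vehicle control cultures reached saturation at 30 °C; 1 = growth at the plate median or of vehicle wells; lower values mean less growth of the strain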
Conditions: S. cerevisiae deletion strains, growth OD

Measured: normalized growth

Cc1cc(=O)[nH]c(=S)[nH]1
inactive: locus YAL013W, strain DEP1, stronger effect = lower value 1.01 | locus YAL021C, strain ccr4, stronger effect = lower value 0.956 | locus YAL026C, strain drs2, stronger effect = lower value 0.974 | locus YAL030W, strain snc1, stronger effect = lower value 0.98 | locus YBL061C, strain skt5, stronger effect = lower value 0.987 | locus YBR009C, strain hhf1, stronger effect = lower value 0.954 | locus YBR021W, strain FUR4, stronger effect = lower value 0.986 | locus YBR023C, strain chs3, stronger effect = lower value 0.977 | locus YBR171W, strain sec66, stronger effect = lower value 0.987 | locus YBR229C, strain ROT2, stronger effect = lower value 1.01 | locus YBR231C, strain swc5, stronger effect = lower value 0.989 | locus YBR279W, strain paf1, stronger effect = lower value 0.973 | locus YCL011C, strain gbp2, stronger effect = lower value 0.964 | locus YCL016C, strain dcc1, stronger effect = lower value 0.96 | locus YCL029C, strain bik1, stronger effect = lower value 1.02 | locus YCL061C, strain MRC1, stronger effect = lower value 0.926 | locus YCL069W, strain vba3, stronger effect = lower value 0.97 | locus YCR088W, strain abp1, stronger effect = lower value 0.978 | locus YDL005C, strain med2, stronger effect = lower value 0.97 | locus YDL035C, strain GPR1, stronger effect = lower value 0.993 | locus YDL040C, strain nat1, stronger effect = lower value 0.977 | locus YDL074C, strain BRE1, stronger effect = lower value 1.03 | locus YDL101C, strain DUN1, stronger effect = lower value 1.03 | locus YDL134C, strain PPH21, stronger effect = lower value 1 | locus YDL185W, strain tfp1, stronger effect = lower value 1.02 | locus YDL192W, strain arf1, stronger effect = lower value 1 | locus YDR001C, strain nth1, stronger effect = lower value 0.972 | locus YDR069C, strain doa4, stronger effect = lower value 0.982 | locus YDR101C, strain arx1, stronger effect = lower value 0.998 | locus YDR137W, strain rgp1, stronger effect = lower value 0.958 | locus YDR150W, strain NUM1, stronger effect = lower value 1.01 | locus YDR159W, strain sac3, stronger effect = lower value 0.937 | locus YDR162C, strain NBP2, stronger effect = lower value 1.01 | locus YDR195W, strain ref2 0.948 | locus YDR297W, strain sur2, stronger effect = lower value 0.963 | locus YDR318W, strain mcm21, stronger effect = lower value 1.03 | locus YDR334W, strain swr1, stronger effect = lower value 0.973 | locus YDR335W, strain msn5, stronger effect = lower value 0.968 | locus YDR388W, stronger effect = lower value 1.01 | locus YDR392W, strain spt3, stronger effect = lower value 0.929 | locus YDR502C, strain sam2, stronger effect = lower value 0.999 | locus YEL003W, strain gim4, stronger effect = lower value 0.965 | locus YEL037C, strain rad23, stronger effect = lower value 0.98 | locus YEL061C, strain CIN8 (second series), stronger effect = lower value 0.973 | locus YEL061C, strain CIN8, stronger effect = lower value 1 | locus YER015W, strain faa2, stronger effect = lower value 0.989 | locus YER016W, strain bim1, stronger effect = lower value 0.938 | locus YER110C, stronger effect = lower value 1.01 | locus YER111C, strain swi4, stronger effect = lower value 0.976 | locus YER155C, strain BEM2 (second series), stronger effect = lower value 1.01 | locus YER155C, strain BEM2, stronger effect = lower value 1.01 | locus YER167W, strain BCK2, stronger effect = lower value 0.996 | locus YFR010W, strain ubp6, stronger effect = lower value 0.97 | locus YGL078C, strain dbp3, stronger effect = lower value 0.991 | locus YGL086W, strain mad1, stronger effect = lower value 1 | locus YGL167C, strain pmr1, stronger effect = lower value 0.968 | locus YGL173C, strain kem1, stronger effect = lower value 0.968 | locus YGL227W, strain vid30, stronger effect = lower value 0.986 | locus YGL240W, strain doc1, stronger effect = lower value 0.988 | locus YGL248W, strain PDE1, stronger effect = lower value 1.01 | locus YGL253W, strain hxk2, stronger effect = lower value 0.949 | locus YGR078C, strain PAC10, stronger effect = lower value 1.02 | locus YGR135W, strain pre9, stronger effect = lower value 1 | locus YGR229C, strain SMI1, stronger effect = lower value 1.01 | locus YGR252W, strain gcn5, stronger effect = lower value 0.978 | locus YHR013C, strain ard1, stronger effect = lower value 0.914 | locus YHR027C, strain rpn1, stronger effect = lower value 0.965 | locus YHR030C, strain SLT2, stronger effect = lower value 1.01 and 1.08 | locus YHR079C, strain IRE1 (second series), stronger effect = lower value 1.01 | locus YHR079C, strain IRE1, stronger effect = lower value 1.05 | locus YHR094C, strain hxt1, stronger effect = lower value 1.01 | locus YHR129C, strain ARP1, stronger effect = lower value 1.02 | locus YHR142W, strain chs7, stronger effect = lower value 0.952 | locus YHR200W, strain rpn10, stronger effect = lower value 1 | locus YIL066C, strain RNR3, stronger effect = lower value 1.01 | locus YIL073C, strain SPO22, stronger effect = lower value 1.04 | locus YIL125W, strain kgd1, stronger effect = lower value 1 | locus YIR030C, strain dcg1, stronger effect = lower value 1 | locus YJL092W, strain hpr5, stronger effect = lower value 0.987 | locus YJL095W, strain BCK1 (second series), stronger effect = lower value 0.978 | locus YJL095W, strain BCK1, stronger effect = lower value 1.04 | locus YJL115W, strain asf1, stronger effect = lower value 0.97 | locus YJL129C, strain trk1, stronger effect = lower value 0.971 | locus YJL134W, strain LCB3, stronger effect = lower value 1.01 | locus YJL154C, strain vps35, stronger effect = lower value 0.972 | locus YJL164C, strain tpk1, stronger effect = lower value 0.947 | locus YJL166W, strain qcr8, stronger effect = lower value 0.976 | locus YJL168C, strain set2, stronger effect = lower value 1.01 | locus YJL187C, strain SWE1 (second series), stronger effect = lower value 1.03 | locus YJL187C, strain SWE1, stronger effect = lower value 0.976 | locus YJR043C, strain POL32, stronger effect = lower value 1.02 | locus YJR066W, strain TOR1, stronger effect = lower value 0.996
